The test system of assay [1] is Wnt5a (protein binding on small-molecule microarray). The assay is described as follows: small molecules binding Wnt5a protein – biophysical, small-molecule microarray, 635/667 nm fluorescence, primary screen (AID 1142).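 Further: fluorescence read at 667 nm with signal to noise per printed feature.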 The conditions noted are these: 635 nm fluorescence, higher = more signal.
Assay [2] is described as follows: ATP-based viability of Huh7 replicon cells – cell-based, CellTiter-Glo luminescence, basal, 48 h, cytotoxicity control for HCV replication inhibitor project, primary screen (AID 1143).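 Further: Huh7 hepatoma cells carrying a hepatitis C replication reporter with no stimulus; test concentration not given here.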 The conditions noted are these: higher = more signal, called active from +8 up or from −8 down. (In general: A replicon is a self-replicating genome or part of one, used to study replication in cells.)

Assay [3] can be described thus: Pseudomonas biofilm growth suppression – PAO1 strain, BacTiter-Glo luminescence, LB-PBS, primary screen (AID 1144). The conditions noted are these: P. aeruginosa PAO1 biofilm, 12 h, higher = more signal.
The nature of assay [4]: basal CRE-LacZ reporter activity in PC12 – cell-based, unstimulated, primary screen (AID 1145). The conditions noted are these: no forskolin, luminescence, 4.5 h, higher = more signal, called active from +8 up or from −8 down.
Assay [5] can be described thus: forskolin-driven CRE-LacZ activity in PC12 – cell-based, CRE-LacZ reporter, forskolin-stimulated, primary screen (AID 1146).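 Further: PC12 cells with 6xCRE LacZ reporter stimulated by forskolin 10 µM; beta-galactosidase reporter signal reflecting CREB driven transcription.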 Conditions: luminescence, 4.5 h, higher = more signal, called active from +8 up or from −8 down.
In assay [6] the target is Streptavidin (Streptomyces avidinii) (UniProt P22629). The assay is described as follows: compounds binding control protein streptavidin – biophysical, small-molecule microarray, 635/667 nm fluorescence, artefact control for SMM compound annotation, primary screen (AID 1147).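 Further: signal reflects streptavidin binding to arrayed compounds as a control protein.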 Conditions: higher = more signal.
Sequence of Streptavidin (Streptomyces avidinii) (P22629 whole entry, looked up): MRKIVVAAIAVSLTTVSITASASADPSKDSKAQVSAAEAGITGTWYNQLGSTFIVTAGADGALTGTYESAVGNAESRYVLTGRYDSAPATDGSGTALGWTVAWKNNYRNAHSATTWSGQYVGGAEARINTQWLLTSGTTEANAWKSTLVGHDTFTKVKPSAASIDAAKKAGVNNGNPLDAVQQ
Assay [7] in a line: probe aInhba binding on compound microarray – biochemical, small-molecule microarray, 635/667 nm fluorescence, primary screen (AID 1148).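 Further: score merges 667nm spot fluorescence with signal-to-noise for antibody binding to printed compounds.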 Conditions: higher = more signal.
Assay [8] concerns the target Torsin-1A (Homo sapiens) (UniProt O14656). The assay is described as follows: TOR1A wild-type binding on microarray – cell lysate, small-molecule microarray, lysate, 635/667 nm, primary screen (AID 1149). The conditions noted are these: COS7 hTOR1A-WT lysate, 635 nm fluorescence, higher = more signal.
Assay [9] has the same target. Briefly: torsin A mutant lysate binding on microarrays – cell lysate, small-molecule microarray, COS7 lysate, 635/667 nm fluorescence, primary screen (AID 1150).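 Further: score pools 667 nm emission and signal to noise measuring lysate protein binding.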 Conditions: COS7 hTOR1A mutant lysate, 635 nm fluorescence, higher = more signal.
The subject of assay [10] is Sonic hedgehog protein (Shh). The assay is described as follows: Sonic hedgehog microarray binding compounds – biochemical, small-molecule microarray, 635/667 nm fluorescence, primary screen (AID 1151).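 Further: Shh protein binding to compounds spotted on small-molecule microarray slides; score combines spot fluorescence intensity with signal-to-noise across triplicate slides.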 Conditions: 635 nm fluorescence, higher = more signal.

The structures appear in SMILES notation. Calls of active or inactive are those of the source. Unless noted, how the calls were made is not given here.

Sequence of Torsin-1A (Homo sapiens) (O14656 whole entry, looked up): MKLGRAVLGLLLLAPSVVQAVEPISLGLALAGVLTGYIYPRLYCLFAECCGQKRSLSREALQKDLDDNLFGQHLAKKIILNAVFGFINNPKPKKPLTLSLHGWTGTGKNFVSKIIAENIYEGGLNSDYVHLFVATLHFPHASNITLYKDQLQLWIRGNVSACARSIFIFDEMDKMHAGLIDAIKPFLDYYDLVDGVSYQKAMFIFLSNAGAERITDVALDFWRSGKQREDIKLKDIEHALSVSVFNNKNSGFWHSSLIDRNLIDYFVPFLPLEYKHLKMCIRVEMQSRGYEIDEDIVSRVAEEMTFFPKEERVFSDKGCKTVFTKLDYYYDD

`O=C1C2C=CC(C(O)c3ccc(F)cc3)N(n3cnnc3)C2C(=O)N1Cc1ccccc1` (stereo not given): the composite z-score is -0.0707 in [1]; -0.0183 in [6]; 0.0383 in assay [7]; -0.216 with Torsin-1A (Homo sapiens) [8]; 0.461 with Torsin-1A (Homo sapiens) [9]; -0.428 in assay [10]. For the same compound, the z-score in assay [2] is -3.57 (inactive); in assay [3], -0.488 (inactive); in assay [4], -0.527 (inactive); in assay [5], -0.0197 (inactive).

Turning to `CC(C)N1C(=O)c2ccccc2[C@@H](C(=O)NC2CC2)[C@@H]1c1ccc(CO)cc1`, the composite z-score in [1] was 0.302; in assay [6] it was 0.381; in assay [7], -0.0059; in the assay with Torsin-1A (Homo sapiens) [8], 0.775; in the assay with Torsin-1A (Homo sapiens) [9], 0.852; in assay [10] it was 0.531. Further, the z-score was -0.264 (inactive) in assay [2], -0.226 (inactive) in [3], 0.001 (inactive) in [4] and -0.3 (inactive) in assay [5].

Regarding `Cc1ccc(S[C@]2(C(=O)O)CC(=O)N(Cc3ccccc3Cl)[C@@H]2c2ccc(CO)cc2I)cc1`, the composite z-score was -0.3 in assay [1]; -0.657 in assay [6]; -0.649 in [7]; 0.294 in the assay with Torsin-1A (Homo sapiens) [8]; 0.396 with Torsin-1A (Homo sapiens) [9]; 0.0254 in assay [10]. For the same compound, the z-score in [2] is -2.09 (inactive); in assay [3] it was -0.309 (inactive); in [4] it was 1.2 (inactive); in [5], 3 (inactive).

Take `[N-]=[N+]=Nc1ccccc1[C@H]1OC(c2ccc(OCCCO)cc2)=N[C@@]1(CCS(=O)(=O)c1ccccc1)C(=O)NCCN1CCOCC1`: the composite z-score in [1] came to 1.11; in [6] it was 0.866; in assay [7] it was 0.283; in the assay with Torsin-1A (Homo sapiens) [8], 0.484; with Torsin-1A (Homo sapiens) [9] it was 1.47; in assay [10], 0.273. Moreover, the z-score in [2] is -1.14 (inactive); in assay [3] it was 1.38 (inactive); in [4] it was -0.45 (inactive); in assay [5], -0.5 (inactive).

With `COC(=O)[C@@]1(Cc2ccccc2)[C@@H]2C(=CC(=O)[C@H]2CC(=O)C(=O)N(C)C)CN1C(=O)c1ccccc1`, the composite z-score in assay [1] is 0.117; in assay [6], -0.0043; in assay [7] it was 0.308; with Torsin-1A (Homo sapiens) [8], 0.2; with Torsin-1A (Homo sapiens) [9] it was 0.239; in assay [10], -0.2. Also, the z-score in [2] is -2.86 (inactive); in [3] it was 0.421 (inactive); in [4], 0.0075 (inactive); in [5] it was 0.087 (inactive).

Regarding `CC(C)(C)N1CC=CC23O[C@@H]4C=CCCOC(=O)C4[C@H]2C(=O)N(CCO)[C@@H]3C1=O` (stereo not given in full), the composite z-score in assay [1] was -0.323; in assay [6] it was -0.485; in assay [7], -0.237; in the assay with Torsin-1A (Homo sapiens) [8], -0.102; with Torsin-1A (Homo sapiens) [9], -0.664; in [10], 1.09. The z-score in assay [2] is 0.297 (inactive); in assay [3], -0.249 (inactive); in assay [4], -1.44 (inactive); in [5] it was -0.443 (inactive).

As for `COc1ccc([Si](C)(C)[C@@H]2[C@@H](CC(=O)N3Cc4ccccc4C[C@H]3CO)O[C@]3(C(=O)N(C)c4ccccc43)[C@H]2C)cc1`, the composite z-score in assay [1] was found to be 0.269; in assay [6] it was 1.64; in [7], 0.189; with Torsin-1A (Homo sapiens) [8], 0.783; in the assay with Torsin-1A (Homo sapiens) [9] it was 0.741; in assay [10], 2.03. Besides, the z-score in [2] is -7.08 (inactive); in [3] it was -1.58 (inactive); in assay [4] it was 10.2 (active); in [5], -1.92 (inactive).

With `O=C1O[C@H](c2ccccc2)[C@H](c2ccccc2)N2[C@H]1[C@@H](C(=O)NC[C@H](O)c1ccccc1)[C@]1(C(=O)Nc3ccc(C#CCCO)cc31)[C@H]2c1ccc(OCCO)cc1`, the composite z-score in assay [1] turned out to be 0.518; in assay [6], 0.0889; in [7], 0.0464; with Torsin-1A (Homo sapiens) [8], 0.13; in the assay with Torsin-1A (Homo sapiens) [9], 0.38; in [10], 1.76. Further, the z-score in assay [2] was -0.821 (inactive); in assay [3], -0.626 (inactive); in assay [4], 0.299 (inactive); in [5], 0.0413 (inactive).

Regarding `C=C(C(=O)CC[C@@H](OC(C)=O)c1ccc(CO)o1)C(C)C`, the composite z-score was 0.911 in [1]; 0.0155 in assay [6]; -0.0427 in [7]; -0.427 in the assay with Torsin-1A (Homo sapiens) [8]; -0.0059 with Torsin-1A (Homo sapiens) [9]; 1.91 in assay [10]. The z-score in [2] was 1.18 (inactive); in assay [3], -0.947 (inactive); in [4], 0.275 (inactive); in assay [5] it was 2.17 (inactive).

With `COCCCNC(=O)[C@@]1(Cc2ccccc2N=[N+]=[N-])COC(c2ccc(OCCCO)cc2)=N1`, the composite z-score in assay [1] was 0.926; in assay [6], 1.63; in [7] it was 0.0184; with Torsin-1A (Homo sapiens) [8], 0.308; with Torsin-1A (Homo sapiens) [9], 0.614; in assay [10], -0.676. Besides, the z-score in assay [2] is -1.63 (inactive); in assay [3], 0.53 (inactive); in assay [4] it was -0.641 (inactive); in [5], -0.849 (inactive).

The values are drawn from PubChem BioAssay.
